Drawing on PMC7862700, “An all-to-all approach to the identification of sequence-specific readers for epigenetic DNA modifications on cytosine”, this text covers binding signal for one sequence.

Holding throughout (experiment): DAPPL (digital affinity profiling via proximity ligation, sequencing); 10 mM Tris-HCl pH 7.5, 50 mM NaCl, 1 mM DTT, 4% glycerol, room temperature, 30 min; GST-TFs on glutathione beads, 16-mer random dsDNA library, 0.1% formaldehyde crosslink after washing; high values mean tight binding
For one assay, the target named is T1, FEV (Homo sapiens, UniProt Q99581 1-238).
T1 sequence: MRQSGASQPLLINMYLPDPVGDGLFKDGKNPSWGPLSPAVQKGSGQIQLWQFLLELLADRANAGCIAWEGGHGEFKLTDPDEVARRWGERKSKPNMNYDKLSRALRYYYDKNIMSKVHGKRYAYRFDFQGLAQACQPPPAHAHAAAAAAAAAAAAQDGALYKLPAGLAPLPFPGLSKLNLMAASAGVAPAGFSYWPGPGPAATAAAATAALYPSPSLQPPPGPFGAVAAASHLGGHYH
The following applies: protein: recombinant; tags: N-terminal GST; dsDNA, one strand shown. An outline of the steps:
(§1)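 Each value of binding signal is a hexamer's read frequency for a factor divided by the same hexamer's frequency in the tag-only sample. Barcoded, bead-captured GST fusions of human transcription factors made in yeast were pooled with that sample and incubated with 200 nmole of a random double-stranded 16-mer DNA library in Tris/NaCl/DTT/glycerol buffer at room temperature for 30 min. Washing, 0.1% formaldehyde crosslinking, proximity ligation, PCR and Illumina NextSeq500 sequencing followed.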

The target in the next assay is ETV5 (Homo sapiens, UniProt P41161 1-510). The following applies: protein: recombinant; tags: N-terminal GST; dsDNA, one strand shown. Put shortly:
as §1

In another assay the target is HSF1 (Homo sapiens, UniProt Q00613 1-529). The following applies: protein: recombinant; tags: N-terminal GST; chain copies: 3; dsDNA, one strand shown. Put shortly:
as §1

The target in the next assay is T2, SPIC (Homo sapiens, UniProt Q8N5J4 1-248).
T2 sequence: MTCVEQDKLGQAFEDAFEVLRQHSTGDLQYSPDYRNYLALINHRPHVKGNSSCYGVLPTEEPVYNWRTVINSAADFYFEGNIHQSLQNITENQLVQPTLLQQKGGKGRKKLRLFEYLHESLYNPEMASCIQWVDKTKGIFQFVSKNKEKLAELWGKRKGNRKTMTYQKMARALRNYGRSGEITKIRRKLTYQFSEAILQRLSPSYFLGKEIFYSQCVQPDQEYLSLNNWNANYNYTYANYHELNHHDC
The following applies: protein: recombinant; tags: N-terminal GST; dsDNA, one strand shown. An outline of the steps: as §1

The target of a further assay is ELF4 (Homo sapiens, UniProt Q99607 1-663). Conditions: protein: recombinant; tags: N-terminal GST; dsDNA, one strand shown. An outline of the steps: as §1
The target of the next assay is T3, ELK4 (Homo sapiens, UniProt P28324-2 1-405).
T3 sequence: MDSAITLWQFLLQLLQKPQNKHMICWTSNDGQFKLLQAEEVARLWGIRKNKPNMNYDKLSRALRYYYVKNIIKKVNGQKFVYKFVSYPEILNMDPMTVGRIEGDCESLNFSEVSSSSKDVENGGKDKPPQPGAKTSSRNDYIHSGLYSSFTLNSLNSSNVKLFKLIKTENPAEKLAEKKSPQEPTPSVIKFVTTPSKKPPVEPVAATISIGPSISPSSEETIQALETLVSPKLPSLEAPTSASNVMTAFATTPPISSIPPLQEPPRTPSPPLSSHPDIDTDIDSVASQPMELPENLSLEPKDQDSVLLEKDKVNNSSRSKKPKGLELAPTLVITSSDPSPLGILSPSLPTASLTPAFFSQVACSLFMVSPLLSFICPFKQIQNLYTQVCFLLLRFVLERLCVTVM
Conditions: protein: recombinant; tags: N-terminal GST; dsDNA, one strand shown. An outline of the steps:
as §1

The next assay deals with T4, ETV2 (Homo sapiens, UniProt O00321 1-342).
T4 sequence: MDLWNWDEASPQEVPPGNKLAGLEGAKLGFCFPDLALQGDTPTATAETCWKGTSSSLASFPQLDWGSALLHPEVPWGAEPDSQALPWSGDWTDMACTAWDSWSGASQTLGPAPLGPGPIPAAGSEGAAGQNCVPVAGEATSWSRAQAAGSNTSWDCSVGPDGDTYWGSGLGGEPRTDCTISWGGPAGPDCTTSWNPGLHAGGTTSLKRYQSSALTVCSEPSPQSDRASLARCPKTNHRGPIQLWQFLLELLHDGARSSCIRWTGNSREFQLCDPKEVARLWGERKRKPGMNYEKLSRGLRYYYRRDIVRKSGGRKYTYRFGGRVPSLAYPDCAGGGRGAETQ
The following applies: protein: recombinant; tags: N-terminal GST; dsDNA, one strand shown. An outline of the steps: as §1

A further assay deals with T5, ELF3 (Homo sapiens, UniProt P78545 1-371).
T5 sequence: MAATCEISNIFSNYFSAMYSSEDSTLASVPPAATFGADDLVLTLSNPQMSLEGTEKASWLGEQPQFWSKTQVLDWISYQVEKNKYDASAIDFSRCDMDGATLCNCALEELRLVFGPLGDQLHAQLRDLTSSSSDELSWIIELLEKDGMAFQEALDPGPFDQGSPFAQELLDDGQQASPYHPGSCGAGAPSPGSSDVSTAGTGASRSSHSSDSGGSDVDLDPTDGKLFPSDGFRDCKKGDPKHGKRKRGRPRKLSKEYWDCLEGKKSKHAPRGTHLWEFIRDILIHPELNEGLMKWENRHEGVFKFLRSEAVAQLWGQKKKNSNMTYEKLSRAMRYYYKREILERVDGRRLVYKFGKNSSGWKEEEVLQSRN
Conditions: protein: recombinant; tags: N-terminal GST; dsDNA, one strand shown. Put shortly:
as §1

In another assay the target is CRX (Homo sapiens, UniProt O43186 1-299). The following applies: protein: recombinant; tags: N-terminal GST; dsDNA, one strand shown. An outline of the steps:
as §1

The next assay deals with ETV1 (Homo sapiens, UniProt P50549 1-477). The following applies: protein: recombinant; tags: N-terminal GST; dsDNA, one strand shown. Put shortly:
as §1

The next assay addresses T6, ERF (Homo sapiens, UniProt P50548 1-548).
T6 sequence: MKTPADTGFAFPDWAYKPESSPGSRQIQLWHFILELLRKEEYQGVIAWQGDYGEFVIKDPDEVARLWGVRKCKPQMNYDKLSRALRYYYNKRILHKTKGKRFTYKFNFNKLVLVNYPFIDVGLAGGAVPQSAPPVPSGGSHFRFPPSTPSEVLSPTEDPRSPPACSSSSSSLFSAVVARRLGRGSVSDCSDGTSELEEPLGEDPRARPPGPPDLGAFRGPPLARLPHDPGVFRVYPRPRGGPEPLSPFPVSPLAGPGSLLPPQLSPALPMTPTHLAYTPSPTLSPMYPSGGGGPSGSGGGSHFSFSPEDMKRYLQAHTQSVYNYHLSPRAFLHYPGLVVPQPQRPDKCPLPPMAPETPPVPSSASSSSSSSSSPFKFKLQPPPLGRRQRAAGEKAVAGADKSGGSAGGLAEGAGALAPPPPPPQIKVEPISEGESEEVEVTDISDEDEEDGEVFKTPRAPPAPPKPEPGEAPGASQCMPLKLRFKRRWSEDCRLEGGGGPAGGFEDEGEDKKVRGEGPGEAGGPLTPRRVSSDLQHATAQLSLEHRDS
The following applies: protein: recombinant; tags: N-terminal GST; dsDNA, one strand shown. An outline of the steps:
as §1

For the next assay, the target named is T7, ETV3L (Homo sapiens, UniProt Q6ZN32 1-361).
T7 sequence: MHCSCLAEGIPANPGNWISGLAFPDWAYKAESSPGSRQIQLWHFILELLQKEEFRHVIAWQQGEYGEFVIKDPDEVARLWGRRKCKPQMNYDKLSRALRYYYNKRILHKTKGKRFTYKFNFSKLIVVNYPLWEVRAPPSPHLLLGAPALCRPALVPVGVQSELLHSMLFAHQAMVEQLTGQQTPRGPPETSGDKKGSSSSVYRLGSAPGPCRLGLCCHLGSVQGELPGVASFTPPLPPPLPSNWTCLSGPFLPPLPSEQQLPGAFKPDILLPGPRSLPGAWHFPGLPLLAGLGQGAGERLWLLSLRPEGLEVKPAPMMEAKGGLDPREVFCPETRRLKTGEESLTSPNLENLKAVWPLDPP
Conditions: protein: recombinant; tags: N-terminal GST; dsDNA, one strand shown. An outline of the steps:
as §1

The target of a further assay is T8, ETS2 (Homo sapiens, UniProt P15036 1-469).
T8 sequence: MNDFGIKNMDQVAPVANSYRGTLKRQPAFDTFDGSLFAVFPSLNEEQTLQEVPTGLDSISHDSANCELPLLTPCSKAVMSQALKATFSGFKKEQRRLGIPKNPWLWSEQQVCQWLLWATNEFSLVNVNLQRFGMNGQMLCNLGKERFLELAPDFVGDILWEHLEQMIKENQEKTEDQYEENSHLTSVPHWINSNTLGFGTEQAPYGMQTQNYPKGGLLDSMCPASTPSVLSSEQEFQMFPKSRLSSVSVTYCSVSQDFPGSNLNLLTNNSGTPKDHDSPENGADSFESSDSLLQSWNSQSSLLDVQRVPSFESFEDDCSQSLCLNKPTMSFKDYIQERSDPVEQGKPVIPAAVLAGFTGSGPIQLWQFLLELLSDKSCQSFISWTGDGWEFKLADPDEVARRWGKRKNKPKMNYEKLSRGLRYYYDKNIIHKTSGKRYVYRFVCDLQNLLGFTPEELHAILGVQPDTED
Conditions: protein: recombinant; tags: N-terminal GST; dsDNA, one strand shown. Put shortly:
as §1

A further assay addresses T9, SPDEF (Homo sapiens, UniProt O95238 1-335).
T9 sequence: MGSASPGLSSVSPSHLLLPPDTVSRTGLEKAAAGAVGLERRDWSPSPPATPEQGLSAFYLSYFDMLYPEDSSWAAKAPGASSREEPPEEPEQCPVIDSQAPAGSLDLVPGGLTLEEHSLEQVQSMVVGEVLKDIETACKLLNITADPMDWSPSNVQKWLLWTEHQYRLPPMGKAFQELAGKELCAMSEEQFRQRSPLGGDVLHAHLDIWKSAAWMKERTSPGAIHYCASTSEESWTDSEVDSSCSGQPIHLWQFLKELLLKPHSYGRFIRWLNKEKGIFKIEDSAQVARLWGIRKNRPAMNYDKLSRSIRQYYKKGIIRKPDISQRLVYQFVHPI
Conditions: protein: recombinant; tags: N-terminal GST; dsDNA, one strand shown. An outline of the steps:
as §1

In a further assay the target is T10, ETV7 (Homo sapiens, UniProt Q9Y603 1-341).
T10 sequence: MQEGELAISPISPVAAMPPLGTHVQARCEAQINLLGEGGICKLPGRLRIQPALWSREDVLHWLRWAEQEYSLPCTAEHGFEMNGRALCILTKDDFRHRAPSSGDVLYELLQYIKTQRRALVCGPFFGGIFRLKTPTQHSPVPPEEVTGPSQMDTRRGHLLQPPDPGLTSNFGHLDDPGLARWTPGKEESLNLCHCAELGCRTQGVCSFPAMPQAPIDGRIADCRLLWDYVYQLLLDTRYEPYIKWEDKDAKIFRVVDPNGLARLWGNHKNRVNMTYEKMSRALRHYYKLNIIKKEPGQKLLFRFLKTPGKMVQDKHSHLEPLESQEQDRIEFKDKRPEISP
Conditions: protein: recombinant; tags: N-terminal GST; dsDNA, one strand shown. Put shortly:
as §1

The target in the next assay is T11, ELF5 (Homo sapiens, UniProt Q9UKW6-2 1-255).
T11 sequence: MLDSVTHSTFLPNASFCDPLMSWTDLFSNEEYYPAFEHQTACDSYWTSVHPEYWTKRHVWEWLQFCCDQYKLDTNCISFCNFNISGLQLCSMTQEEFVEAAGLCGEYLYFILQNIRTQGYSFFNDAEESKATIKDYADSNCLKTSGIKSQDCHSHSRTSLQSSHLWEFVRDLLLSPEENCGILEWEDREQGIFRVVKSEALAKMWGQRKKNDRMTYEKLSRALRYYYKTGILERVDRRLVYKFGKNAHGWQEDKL
The following applies: protein: recombinant; tags: N-terminal GST; dsDNA, one strand shown. Put shortly: as §1

Another assay has as its target T12, ETV3 (Homo sapiens, UniProt P41162-2 1-143).
T12 sequence: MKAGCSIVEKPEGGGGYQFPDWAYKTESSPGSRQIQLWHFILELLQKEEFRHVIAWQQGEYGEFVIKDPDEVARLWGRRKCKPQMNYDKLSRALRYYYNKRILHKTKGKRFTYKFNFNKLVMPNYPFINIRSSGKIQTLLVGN
Conditions: protein: recombinant; tags: N-terminal GST; dsDNA, one strand shown. An outline of the steps: as §1

A further assay concerns the target ETV6 (Homo sapiens, UniProt P41212 1-452). Conditions: protein: recombinant; tags: N-terminal GST; dsDNA, one strand shown. An outline of the steps:
as §1

Chain of ELF4 (Q99607 whole entry): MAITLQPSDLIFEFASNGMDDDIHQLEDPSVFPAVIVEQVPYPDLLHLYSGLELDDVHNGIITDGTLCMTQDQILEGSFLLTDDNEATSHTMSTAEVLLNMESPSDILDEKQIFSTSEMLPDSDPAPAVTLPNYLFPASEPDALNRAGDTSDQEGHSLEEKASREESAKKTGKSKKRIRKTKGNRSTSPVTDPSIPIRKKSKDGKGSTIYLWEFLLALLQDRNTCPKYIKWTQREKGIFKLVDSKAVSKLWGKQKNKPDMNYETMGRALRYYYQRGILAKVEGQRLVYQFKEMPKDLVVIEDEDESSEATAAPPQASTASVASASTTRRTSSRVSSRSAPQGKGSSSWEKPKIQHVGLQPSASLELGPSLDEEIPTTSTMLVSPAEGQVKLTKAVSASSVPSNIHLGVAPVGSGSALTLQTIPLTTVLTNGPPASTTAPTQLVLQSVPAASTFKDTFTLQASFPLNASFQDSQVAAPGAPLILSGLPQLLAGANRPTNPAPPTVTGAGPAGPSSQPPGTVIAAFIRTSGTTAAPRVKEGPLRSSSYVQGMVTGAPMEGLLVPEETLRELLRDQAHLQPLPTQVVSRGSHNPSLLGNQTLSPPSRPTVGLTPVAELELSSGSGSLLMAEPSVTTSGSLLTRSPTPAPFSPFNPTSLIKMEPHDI
Chain of ETV1 (P50549 whole entry): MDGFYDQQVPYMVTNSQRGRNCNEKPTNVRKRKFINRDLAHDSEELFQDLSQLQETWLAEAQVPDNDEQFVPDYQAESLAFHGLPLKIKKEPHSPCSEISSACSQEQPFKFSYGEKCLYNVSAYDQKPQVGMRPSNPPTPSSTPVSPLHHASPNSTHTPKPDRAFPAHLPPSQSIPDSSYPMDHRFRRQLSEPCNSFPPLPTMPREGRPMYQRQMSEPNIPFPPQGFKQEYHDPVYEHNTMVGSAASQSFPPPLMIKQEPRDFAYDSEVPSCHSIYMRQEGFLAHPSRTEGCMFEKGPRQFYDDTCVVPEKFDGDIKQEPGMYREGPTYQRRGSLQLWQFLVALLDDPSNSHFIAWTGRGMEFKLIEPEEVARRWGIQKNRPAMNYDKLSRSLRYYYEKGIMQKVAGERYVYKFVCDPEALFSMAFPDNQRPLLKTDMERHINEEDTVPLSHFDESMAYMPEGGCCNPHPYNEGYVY
Chain of ETV6 (P41212 whole entry): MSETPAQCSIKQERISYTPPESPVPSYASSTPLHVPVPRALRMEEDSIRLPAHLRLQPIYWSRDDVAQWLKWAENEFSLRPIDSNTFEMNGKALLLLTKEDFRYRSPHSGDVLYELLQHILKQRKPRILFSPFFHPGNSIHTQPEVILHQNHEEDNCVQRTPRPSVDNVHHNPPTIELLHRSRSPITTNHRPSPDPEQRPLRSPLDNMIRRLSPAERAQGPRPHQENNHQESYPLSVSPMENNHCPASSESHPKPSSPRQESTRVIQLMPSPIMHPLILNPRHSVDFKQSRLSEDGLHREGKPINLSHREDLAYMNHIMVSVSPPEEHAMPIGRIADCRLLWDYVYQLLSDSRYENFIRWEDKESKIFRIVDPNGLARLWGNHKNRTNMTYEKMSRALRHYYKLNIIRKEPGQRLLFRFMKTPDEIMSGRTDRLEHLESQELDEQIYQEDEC
Chain of CRX (O43186 whole entry): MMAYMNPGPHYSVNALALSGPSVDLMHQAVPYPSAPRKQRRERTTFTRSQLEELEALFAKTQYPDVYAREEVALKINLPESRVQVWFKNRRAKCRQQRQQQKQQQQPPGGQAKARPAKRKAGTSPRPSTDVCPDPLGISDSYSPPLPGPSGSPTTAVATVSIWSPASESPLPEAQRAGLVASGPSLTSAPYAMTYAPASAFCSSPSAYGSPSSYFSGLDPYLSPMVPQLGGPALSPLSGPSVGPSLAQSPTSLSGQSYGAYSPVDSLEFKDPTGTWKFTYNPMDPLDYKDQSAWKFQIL
Chain of ETV5 (P41161 whole entry): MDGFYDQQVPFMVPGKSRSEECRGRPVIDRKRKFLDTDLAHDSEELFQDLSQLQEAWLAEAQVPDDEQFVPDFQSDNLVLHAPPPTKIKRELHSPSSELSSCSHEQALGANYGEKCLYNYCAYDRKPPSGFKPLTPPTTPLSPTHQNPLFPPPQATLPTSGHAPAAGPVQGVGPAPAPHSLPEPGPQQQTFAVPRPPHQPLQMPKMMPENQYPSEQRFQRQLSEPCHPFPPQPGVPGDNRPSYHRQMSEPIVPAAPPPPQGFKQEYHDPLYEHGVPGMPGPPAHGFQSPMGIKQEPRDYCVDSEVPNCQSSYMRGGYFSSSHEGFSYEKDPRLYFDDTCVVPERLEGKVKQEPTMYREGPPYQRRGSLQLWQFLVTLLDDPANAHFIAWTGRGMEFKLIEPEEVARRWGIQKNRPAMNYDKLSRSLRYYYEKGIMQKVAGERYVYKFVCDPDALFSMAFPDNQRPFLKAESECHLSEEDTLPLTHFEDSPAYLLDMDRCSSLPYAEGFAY
Chain of HSF1 (Q00613 whole entry): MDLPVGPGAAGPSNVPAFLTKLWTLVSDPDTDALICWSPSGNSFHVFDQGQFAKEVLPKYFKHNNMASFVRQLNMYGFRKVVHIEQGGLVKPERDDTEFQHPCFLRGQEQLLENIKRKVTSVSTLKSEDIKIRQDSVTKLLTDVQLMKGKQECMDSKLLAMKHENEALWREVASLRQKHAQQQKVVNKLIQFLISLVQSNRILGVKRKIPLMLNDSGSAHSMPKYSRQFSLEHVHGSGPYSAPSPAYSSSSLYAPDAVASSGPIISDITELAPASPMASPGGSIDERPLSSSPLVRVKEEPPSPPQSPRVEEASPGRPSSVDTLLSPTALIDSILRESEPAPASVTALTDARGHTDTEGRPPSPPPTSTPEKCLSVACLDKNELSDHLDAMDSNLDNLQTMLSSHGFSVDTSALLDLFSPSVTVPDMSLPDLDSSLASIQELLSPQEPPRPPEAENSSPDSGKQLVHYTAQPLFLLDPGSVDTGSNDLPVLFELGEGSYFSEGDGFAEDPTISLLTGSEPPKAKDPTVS

Consider TCCTCA, for which the binding signal with FEV was 1.52 fold enrichment (6-mer frequency, TF over GST control); in the assay with ETV5, 1.52 fold enrichment (6-mer frequency, TF over GST control); with HSF1, 1.2 fold enrichment (6-mer frequency, TF over GST control); with SPIC, 1.63 fold enrichment (6-mer frequency, TF over GST control); with ELF4, 1.57 fold enrichment (6-mer frequency, TF over GST control); in the assay with ELK4, 1.67 fold enrichment (6-mer frequency, TF over GST control). Moreover, the binding signal is 1.66 fold enrichment (6-mer frequency, TF over GST control) with ETV2; 1.44 fold enrichment (6-mer frequency, TF over GST control) with ELF3; 1.4 fold enrichment (6-mer frequency, TF over GST control) in the assay with CRX; 1.48 fold enrichment (6-mer frequency, TF over GST control) in the assay with ETV1; 1.32 fold enrichment (6-mer frequency, TF over GST control) with ERF; 1.62 fold enrichment (6-mer frequency, TF over GST control) with ETV3L. In addition, the binding signal in the assay with ETS2 is 1.56 fold enrichment (6-mer frequency, TF over GST control); with SPDEF, 1.59 fold enrichment (6-mer frequency, TF over GST control); with ETV7, 1.38 fold enrichment (6-mer frequency, TF over GST control); in the assay with ELF5, 2.13 fold enrichment (6-mer frequency, TF over GST control); in the assay with ETV3, 1.61 fold enrichment (6-mer frequency, TF over GST control); in the assay with ETV6, 1.54 fold enrichment (6-mer frequency, TF over GST control).
